# Bioassay records from PubChem BioAssay.
# PP1 counter = counter-screen for PP5 inhibitors: inhibitors of human PP1-alpha; inhibition, % at 6.7 µM; P62136; actives 0.9% (n = 320,000); purified PP1alpha, OMFP fluorescence;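 active = inhibition above the mean inhibition of all tested compounds plus 3 SD, computed separately for each screening campaign, cut at about 15% in these data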
# Beta apoptosis = blocks beta cell apoptosis | INS-1E cytokine-induced death, ATP luminescence, 48 h; percent of positive-control rescue, neutral wells zero | protection from apoptosis, % (no concentration beside the values) | actives 0.8% (n = 300,000) | AID 435005;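 active = Every replicate reaches about 75%, or at least half do and their mean reaches it too, limit read from the data; inconclusive = At least half of replicates reach the limit but their mean does not; inactive = Under half of replicates reach the limit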;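 note: higher means more ATP so stronger rescue from cytokine killing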
# PP5 inh = inhibitors of human protein phosphatase 5 (PP5). purified PP5c, OMFP substrate fluorescence. inhibition, % at 6.7 µM. actives 0.18% (n = 320,000). AID 1987;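 active = inhibition above the campaign's mean inhibition across all tested compounds plus 3 SD, cut at about 9.5% in these data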
# Target sequence (P53041 whole entry, looked up): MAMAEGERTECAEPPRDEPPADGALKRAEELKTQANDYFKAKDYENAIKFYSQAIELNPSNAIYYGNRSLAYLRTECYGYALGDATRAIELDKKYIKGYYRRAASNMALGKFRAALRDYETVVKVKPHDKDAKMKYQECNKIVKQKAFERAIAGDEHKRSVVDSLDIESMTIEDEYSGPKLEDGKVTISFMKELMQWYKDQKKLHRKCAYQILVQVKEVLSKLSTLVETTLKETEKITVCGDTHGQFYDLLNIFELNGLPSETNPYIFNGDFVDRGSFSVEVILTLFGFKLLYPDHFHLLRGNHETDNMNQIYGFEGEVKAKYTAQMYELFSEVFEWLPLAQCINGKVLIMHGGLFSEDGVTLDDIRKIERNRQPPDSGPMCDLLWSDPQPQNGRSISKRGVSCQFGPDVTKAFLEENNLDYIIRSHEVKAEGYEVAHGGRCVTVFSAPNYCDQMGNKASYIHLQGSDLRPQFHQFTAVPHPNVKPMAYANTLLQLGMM
# Calb FLC = affects C. albicans growth with fluconazole. growth inhibition, % (no concentration beside the values). actives 0.57% (n = 300,000). C. albicans CaCi-2 (fluconazole-resistant clinical isolate) + fluconazole, Alamar Blue growth, 48 h;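 active = growth inhibition above about 58% in most replicates, limit read from the data, passing the limit was not always enough; inconclusive = exactly half the replicates above a set limit; inactive = most replicates below a set limit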;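 note: all wells also contain fluconazole at 8 µg/ml as a sub-toxic cotreatment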
# CSC inhib = blocks cancer stem cells | cancer stem cell-like cells viability, luminescence | inhibition, % at 7.5 µM | actives 1.1% (n = 300,000); in the data active = inhibition above about 75%; inconclusive = no clear call, values can overlap the other calls; tested in HMLE shEcad cells
# Mdm2 MdmX PPI = disrupts the human Mdm2-MdmX interaction; O15151+Q00987; SaOS-2 split-luciferase Mdm2/MdmX complementation, luminescence; inhibition, % at 8 µM; actives 3% (n = 330,000); AID 485346;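 active = inhibition of at least 50% at 8 µM in the primary screen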
# A number is an active result; . = inactive; ? = inconclusive; / = not tested or not shown. An excerpt weighted towards active compounds, which were near 4.9% of everything screened.
SMILES,PP1 counter,Beta apoptosis,PP5 inh,Calb FLC,CSC inhib,Mdm2 MdmX PPI
Cc1c(Br)cc(C(=O)N2CCN(CCO)CC2)c(C)c1C,.,.,.,.,.,.
CCCc1nc2sc3ccccc3c(=O)c2c(=O)n1Cc1ccc(OC)cc1,.,100,.,.,.,.
COc1ccc(-c2n[nH]c(C)c2-c2cnn(-c3ccccc3)c2)c(O)c1,.,.,.,95,.,.
CCOC(=O)c1ccc(CC2S/C(=C(\C#N)C(C)=O)NC2=O)cc1 (configuration not stated),.,.,.,.,.,.
O=C(CCCN1C(=O)c2ccccc2C1=O)Nc1ccc2c(c1)OCCO2,.,.,.,.,.,.
CC(C)Cc1ccc(CN2CCCC(NC(=O)CCN3CCCO3)C2)cc1 (configuration not stated),.,.,.,88,.,.
CC1(C)OC(C(O)(c2ccccc2)c2ccccc2)[C@@H](C(O)(c2ccccc2)c2ccccc2)O1 (some centres not stated),.,.,.,.,108,/
CCCc1nc(SCC(=O)NC2CC2)c2c(C)c(C)sc2n1,.,.,.,.,.,.
O=C(NCCc1cccc(Cl)c1)c1cccc(-n2cnnn2)c1,/,/,/,/,/,.
CCCCOc1cccc(C(=O)Nc2ccc(S(=O)(=O)Nc3nnc(CC)s3)cc2)c1,15,.,.,.,.,.
CNC(=O)C(=O)NCC1OCCN1S(=O)(=O)c1ccc(OC)c(OC)c1 (configuration not stated),.,.,.,.,.,.
Cc1ccc(C(C(=O)NC2CCCCC2)N2CCCC2)cc1 (configuration not stated),17,.,.,.,.,.
CC1O[C@@H](O[C@H](C)CC[C@@H](C)O[C@H]2OC(C)[C@@H](O)C[C@H]2O)C(O)C[C@H]1O (some centres not stated),.,/,.,.,.,.
COCCCNC(=S)Nc1c(C)cc(C)cc1C,.,.,.,.,.,.
Cn1cccc1-c1cc(C(=O)N2CCc3c([nH]c4ccccc34)C2c2ccccn2)[nH]n1 (configuration not stated),.,.,.,98,.,.
O=C(CN1CCN(c2ccc(O)cc2)CC1)NC(c1ccccc1)c1ccccc1,.,.,.,114,.,.
CCCNC(=O)c1ccc(N2CCC3(CC2)CC(c2cccc(Br)c2)=NO3)c(NC(=O)c2cccc(C)c2)c1,16.0,.,.,.,.,.
Cn1ncc2c(Nc3ccc(Cl)c(Cl)c3)ncnc21,.,.,.,.,.,.
O=C(O)c1ccccc1-c1ccccc1C(=O)Nc1cccc(-c2nc3ccccc3o2)c1,.,.,.,89,.,.
CCCc1ccc(C(=O)NNc2ccc(F)cc2)cc1,.,.,.,77,94,.
Oc1ccc(/C=C/c2ccc3cccc(O)c3n2)cc1Br,.,.,.,.,93,.
Cc1ccc(C[n+]2cccc(-c3ccccc3)c2)c(C)c1,.,97,.,.,.,.
CCOc1cccc(C(=O)N2CCCCC2c2cccnc2)c1 (configuration not stated),16,.,.,.,/,.
O=C(N/N=C\c1cc(Cl)ccc1O)c1ccc(S(=O)(=O)N2CCCCC2)cc1,.,97,.,92,.,.
COc1ccc(NS(=O)(=O)c2cccc(NC(=O)c3ccc(Cl)nc3)c2)cc1,.,107.0,.,.,.,.
SMILES,PP1 counter,Beta apoptosis,PP5 inh,Calb FLC,CSC inhib,Mdm2 MdmX PPI
O=C(CSc1ncnc2ccccc12)NCCc1ccccc1,.,.,.,.,.,.
O=C(CCCN1C(=O)/C(=C/c2ccccc2)SC1=S)NCCCn1ccnc1,.,121,.,.,90,.
CC1(C)S[C@@H]2[C@H](NC(=O)COc3ccccc3)C(=O)N2C1C(=O)OCC1CCCCC1 (some centres not stated),.,.,.,.,.,.
O=C(CCn1cnc2ccccc2c1=O)Nc1cccc(Cl)c1Cl,.,.,.,.,.,.
C=CCn1c(C)cc(C(=O)CSc2nnc(NC(C)C)s2)c1C,.,.,.,.,.,.
O=C(CS(=O)(=O)c1ccccc1)NCc1ccccc1,.,.,.,.,.,.
CCN1CCc2c(sc(N)c2C#N)C1,.,.,.,.,.,.
CN1C(=O)/C(=C/c2ccccc2F)Sc2ccc(C(=O)N3CCCC3)cc21,.,.,.,.,.,.
Cc1ccc(/C=C/C(=O)NCCc2ccccc2)o1,.,.,.,.,75,.
O=C(NC(=S)Nc1cccc(Cl)c1N1CCCCC1)c1ccco1,.,.,.,.,77,.
O=c1[nH]c(=O)n(C2C[C@H](O)[C@@H](CO)O2)cc1C(F)(F)F (some centres not stated),.,.,.,/,76,.
C#CCn1c(=NC(=O)c2ccccc2[N+](=O)[O-])sc2cc(S(C)(=O)=O)ccc21,.,.,.,.,.,.
O=C(OC[C@H]1O[C@@H](OC(=O)c2cc(O)c(O)c(OC(=O)c3cc(O)c(O)c(O)c3)c2)[C@H](OC(=O)c2cc(O)c(O)c(OC(=O)c3cc(O)c(O)c(O)c3)c2)[C@@H](OC(=O)c2cc(O)c(O)c(OC(=O)c3cc(O)c(O)c(O)c3)c2)[C@@H]1OC(=O)c1cc(O)c(O)c(OC(=O)c2cc(O)c(O)c(O)c2)c1)c1cc(O)c(O)c(OC(=O)c2cc(O)c(O)c(O)c2)c1,82,.,.,/,90,/
Nc1ccc2c(c1)Oc1ccccc1C=C2,.,.,.,.,110,.
O=C(Nc1ccc(NC(=S)NC(=O)c2ccccc2Cl)cc1)c1cccc(Cl)c1,.,.,.,?,79,.
Cc1ccc(S(=O)(=O)Nc2ncnc3ccccc23)cc1,.,.,.,.,.,.
Cc1nnc(SC(C)C(=O)Nc2ccc(Cl)cc2Cl)[nH]c1=O (configuration not stated),/,.,/,/,.,.
Cc1cc(-c2n[nH]c(=S)n2/N=C/c2ccc(Br)s2)n[nH]1,.,.,.,.,.,.
COc1ccc2sc(-c3ccc(SC)cc3)c(C#CCO)c2c1,/,.,/,/,83,.
Cc1ccc(S(=O)(=O)N2CCOCC2)cc1NC(=O)CSc1nc2ccccc2c(=O)n1Cc1ccccc1,.,/,.,.,/,.
O=C(/C=C/c1ccco1)NCCc1ccccc1,.,.,.,.,/,.
CCCC[n+]1ccn(C2=C([O-])c3ccccc3C(=O)/C2=N\S(=O)(=O)c2ccc(Br)cc2)c1,.,90,.,.,.,.
Cc1cccc(OCCNc2cc(N3CCN(C)CC3)ccc2[N+](=O)[O-])c1,.,.,.,.,80,.
CC(C)Oc1ccc(C2CC(=O)N(c3cccc(/C=C/C(=O)O)c3)C2=O)cc1 (configuration not stated),.,.,.,/,.,.
O=C(N/N=C/c1cccnc1)c1cccc(Cl)c1,.,.,.,.,.,.
SMILES,PP1 counter,Beta apoptosis,PP5 inh,Calb FLC,CSC inhib,Mdm2 MdmX PPI
O=S(=O)(NCC(c1ccco1)N1CCc2ccccc2C1)c1ccc(F)cc1 (configuration not stated),.,.,.,.,.,.
CCN(CC(=O)Nc1cccc(S(=O)(=O)N2CCOCC2)c1)Cc1ccccc1,.,/,.,.,.,.
Cc1ccc(S(=O)(=O)N2CCN(C(=O)COc3ccc(NC(=O)c4ccco4)cc3)CC2)cc1,.,.,.,.,94,.
Fc1ccccc1COc1cccc(/C=N/n2cnnc2)c1,.,.,.,.,.,.
CC(C)c1nc2sc3ccccc3c(=O)c2c(=O)n1Cc1ccccc1,.,.,.,.,77,.
CCn1c(O)c(N=NC(=O)c2cccs2)c2ccccc21,.,.,.,54.2,.,.
O=c1[nH]c(NCCCO)nc2c1C1(CCCC1)Cc1ccccc1-2,.,104,.,.,.,.
